± gives the uncertainty stated by the source.
system: HEK293T-Rex XBP1-RLuc; test: XBP1-RLuc splicing reporter activation, triplicate, relative to 500 nM thapsigargin (% of thapsigargin); higher = stronger IRE1/XBP1s reporter activation; details: 6.8 µM; 18 h; screen: confirmation
Description: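 HEK293T-Rex cells stably expressing the ERSE-firefly luciferase (BiP promoter, ATF6-preferring) or XBP1-splicing Renilla luciferase (IRE1/XBP1s) reporter, 1536-well plates, compound at 6.8 µM for 18 hr at 37 °C; luminescence read […] and expressed as % activation = 100*(compound - median DMSO)/(median 500 nM thapsigargin - median DMSO). Primary screen was single-pass; confirmation screen in triplicate (mean ± SD).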

Structure (SMILES)	XBP1-RLuc splicing reporter activation
COc1ccc2[nH]c3c(N4CCCCC4)ncnc3c2c1	4.28 ± 0.66
OCCNc1nc(Nc2ccc(Br)cc2)nc2ccccc12	23.4 ± 2.2
Oc1ccc(-c2csc3nc(-c4ccccc4)nn23)c(O)c1	15.3 ± 1.7
CNC(=O)c1ccccc1Nc1cc(NC(=O)Cc2ccc(F)c(F)c2)ncc1C(F)(F)F	91.3 ± 2.1
COc1cccc(-c2nc3ccc(N)cc3[nH]2)c1	9.9 ± 1.3
O=C(Nc1ccc(Cl)cn1)c1ccc(Cl)cc1Cl	0.717 ± 0.56
O=C(N/N=C/c1cccc(O)c1O)c1ccccc1I	11.2 ± 0.69
Cc1nn(-c2ccc(F)cc2)c2ncc(C(=O)NCc3ccco3)c(Cl)c12	110 ± 9.1
Nc1nc(Nc2ccc(Cl)c(Cl)c2)nc2ccccc12	11.3 ± 0.79
Cc1cc(C)nc(/N=C(\N)Nc2ccc(OCc3ccc(Cl)cc3)cc2)n1	81.2 ± 5.9
N#Cc1c(NC(=O)c2ccc(Br)cc2)sc2c1CCCC2	1.92 ± 0.76
N/C(=N\N=C\c1ccc(O)c(O)c1)c1nonc1N	19.5 ± 0.38
Nc1ccc2nc(-c3ccc(Cl)cc3)[nH]c2c1	8.9 ± 0.25
N#CC1=C(N)Oc2c(ccc3ccccc23)C1c1ccsc1 (stereo not given)	9.04 ± 1.1
CN(C)c1ccc(C(=NO)c2ccc(N(C)C)cc2)cc1	6.61 ± 1.1
Nc1c(C(=O)Nc2ccccc2)sc2nc3c(cc12)CCCCC3	12.6 ± 4.7
Cc1ccc(NC(=O)/C=C/c2ccco2)nc1	5.22 ± 0.94
COC(=O)c1ccc(C(=O)Nc2ccccc2N)cc1	9.29 ± 0.17
COc1ccc(/C=N/c2sc3c(c2C(N)=O)CCCC3)cc1	2.45 ± 0.41
Cc1ccc(/C=N/NC(=O)c2cccc(F)c2)cc1	2.01 ± 0.32

Structure (SMILES)	XBP1-RLuc splicing reporter activation
CN(C)c1ccc(-c2nc3ccc(N)cc3[nH]2)cc1	13.4 ± 0.35
Cc1ccc(O)c(N=CC2=C(O)c3ccccc3C2=O)c1	24.1 ± 1.3
COc1cccc(C(=O)/C=C/Nc2cc(C)ccc2O)c1	10.2 ± 0.47
COc1ccc(-c2nn(-c3ccccc3)cc2/C=C/C(=O)O)cc1[N+](=O)[O-]	8.64 ± 1.1
COC(=O)c1ccc2c(COC(C)=O)c(OC(C)=O)ccc2c1COC(C)=O	24.5 ± 2.2
CN(C)c1ccc(/C=C(/C#N)C(=O)Nc2ccc(O)cc2)cc1	22.2 ± 0.63
O=C(Nc1nc2c(s1)CCCC2)c1cccc2ccccc12	3.36 ± 1.8
COc1ccc(-c2cc(C(=O)Nc3cc(C)ccc3O)on2)cc1OC	10.9 ± 1.2
Cc1ccc(O)c(-c2cc(-c3cccs3)[nH]n2)c1	7.79 ± 0.86
O=C(N/N=C/c1ccc2c(c1)OCO2)c1cccc(F)c1	1.67 ± 0.99
Cc1ccc2nc(/C(C#N)=C/c3ccc(O)cc3)[nH]c2c1	13.8 ± 1.6
O=C1N/C(=C/c2ccc(O)cc2)C(=O)N1c1ccccc1	49 ± 4.5
Cn1cccc1/C=C1/SC(=Nc2ccccc2)NC1=O	5.98 ± 0.28
NC(=O)c1c(NC(=O)COc2ccccc2)sc2c1CCC2	-0.209 ± 0.99
O=C(N/N=C/c1cccc(O)c1O)c1ccccn1	27 ± 0.75
NN1C(=O)/C(=C/c2ccc(O)c(O)c2)SC1=S	16.7 ± 0.56
CC(Oc1ccc(Cl)cc1Cl)C(=O)NNC(=O)c1ccc(O)c(O)c1 (stereo not given)	15.4 ± 1.8
O=C(Nc1ccccc1O)c1ccc(NS(=O)(=O)c2cccc3cccnc23)cc1	14.2 ± 3.7
O=C(Nc1ccc(O)cc1)c1c(O)c2c([nH]c1=O)CCCC2	19 ± 0.94
CCOc1cc(/C=C2/NC(=O)N(c3cccc(Cl)c3)C2=O)ccc1O	22.9 ± 1.5
